Our source for the growth values is PubChem BioAssay (NCI).

Some test systems named below: NCI-H23 lung; NCI-H460 lung; 786-0 renal; DU-145 prostate; MDA-MB-231 breast; SF-268 CNS; SF-539 CNS; M14 melanoma; SNB-75 CNS; PC-3 prostate; UACC-62 melanoma; SK-MEL-28 melanoma; ACHN renal; OVCAR-5 ovarian; OVCAR-3 ovarian; NCI/ADR-RES ovarian; SW-620 colon; MCF7 breast; HCT-116 colon; KM12 colon.
Test in all cases: NCI-60 one-dose screen, 48 h (100 = growth as untreated, 0 = no growth, -100 = all killed)
What all share (details): 10 µM unless noted

The structures appear in SMILES notation. Compounds without any hit were thinned out: in the full panel of roughly 83,000, 20% have a hit.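 Single-dose data. Exposure time 48 hours. Values below 10 considered active.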 Values without a mark were called inactive. The source made the active and inactive calls.

For `O=C(O)C1(Br)CC12c1ccccc1-c1ccccc12` (stereo not drawn), the growth in the assay with NCI-H23 lung was 97.1%; in the assay with NCI-H460 lung it was 111%; in the assay on 786-0 renal it was 101%; in the assay on DU-145 prostate, 111%; in the assay on MDA-MB-231 breast, 115%; in the assay on SF-268 CNS, 100%. Also, the growth in the assay on SF-539 CNS is 103%; in the assay with M14 melanoma, 102%; with SNB-75 CNS, 104%; with PC-3 prostate, 100%; in the assay on UACC-62 melanoma it was 103%; in the assay on SK-MEL-28 melanoma it was 114%. Moreover, the growth in the assay on ACHN renal is 99%; with OVCAR-5 ovarian, 104%; in the assay with OVCAR-3 ovarian, 103%; with NCI/ADR-RES ovarian, 104%; in the assay on SW-620 colon, 111%; with MCF7 breast it was 93.4%. The growth in the assay with HCT-116 colon is 100%; with KM12 colon it was 99.7%.
Regarding `C=CC(O)CN1CC1CC` (stereo not drawn), the growth was 99% with NCI-H23 lung; 100% with NCI-H460 lung; 107% in the assay with 786-0 renal; 108% with DU-145 prostate; 113% with MDA-MB-231 breast; 106% with SF-268 CNS. Further, the growth in the assay with SF-539 CNS is 98%; in the assay with M14 melanoma, 96.5%; in the assay with SNB-75 CNS it was 85.1%; in the assay with PC-3 prostate, 98.1%; in the assay with UACC-62 melanoma, 92.6%; with SK-MEL-28 melanoma, 105%. In addition, the growth in the assay with ACHN renal was 102%; in the assay on OVCAR-5 ovarian, 104%; in the assay on OVCAR-3 ovarian, 111%; in the assay on NCI/ADR-RES ovarian it was 97.4%; with SW-620 colon, 92%; with MCF7 breast it was 94.2%. Also, the growth is 104% in the assay with HCT-116 colon and 106% in the assay with KM12 colon.
With `Cc1cc(CCl)c(C)cc1CCl`, the growth is 55.4% in the assay on NCI-H23 lung; 4.86% (active) with NCI-H460 lung; 36.9% with 786-0 renal; 1.11% (active) with DU-145 prostate; 108% in the assay on MDA-MB-231 breast; 41.9% in the assay with SF-268 CNS. The growth with M14 melanoma was 45.1%; with SNB-75 CNS, 48.4%; in the assay with PC-3 prostate it was 66.9%; in the assay with UACC-62 melanoma it was 60.6%; in the assay on SK-MEL-28 melanoma, 77.7%; with OVCAR-5 ovarian, 141%. The growth with OVCAR-3 ovarian is 2.57% (active); with NCI/ADR-RES ovarian it was 62%; with SW-620 colon it was 59.9%; with MCF7 breast, 7.03% (active); in the assay on HCT-116 colon it was 50.9%; in the assay with KM12 colon, -43.7% (active).
Consider `O=c1[nH]c2cc(Cl)ccc2n1C1CCN(CCCC(c2ccc(F)cc2)c2ccc(F)cc2)CC1`, for which the growth with NCI-H23 lung was 59.7%; with NCI-H460 lung, -49.2% (active); in the assay with 786-0 renal, 11.5%; in the assay on DU-145 prostate, -0.502% (active); in the assay with MDA-MB-231 breast it was 29.2%; with SF-268 CNS it was 24.8%. The growth is 15.5% with SF-539 CNS; -52.2% (active) with M14 melanoma; 60.7% in the assay with SNB-75 CNS; 7.82% (active) in the assay with PC-3 prostate; 39.7% in the assay with UACC-62 melanoma; -90.8% (active) with SK-MEL-28 melanoma. Also, the growth is 48.5% with ACHN renal; 76.3% in the assay with OVCAR-5 ovarian; -99.6% (active) in the assay on OVCAR-3 ovarian; 51.9% in the assay with NCI/ADR-RES ovarian; -80.7% (active) with SW-620 colon; -32.4% (active) in the assay with MCF7 breast. The growth was 3.23% (active) with HCT-116 colon and -94.6% (active) in the assay with KM12 colon.
